Screening data from PubChem.
This is a sample that favours compounds with a hit; in the whole collection about 9% have one here.
PLK1 PBD block – inhibitors of human PLK1 polo-box domain binding. Plk1 PBD binding of FITC phosphopeptide, fluorescence polarization. 360,000 compounds, 2.8% hits. P53350. AID 720504. Potency, µM, for inactives: max response, negative = inhibition, usual class: inhibitors; also: series mostly up to about 57 µM; % is scaled to controls: 0 for no effect and ±100 for the full control effect; nearly all actives have a fitted effect of over 65% in size
Target sequence (P53350 whole entry, looked up, the tested form may be a part): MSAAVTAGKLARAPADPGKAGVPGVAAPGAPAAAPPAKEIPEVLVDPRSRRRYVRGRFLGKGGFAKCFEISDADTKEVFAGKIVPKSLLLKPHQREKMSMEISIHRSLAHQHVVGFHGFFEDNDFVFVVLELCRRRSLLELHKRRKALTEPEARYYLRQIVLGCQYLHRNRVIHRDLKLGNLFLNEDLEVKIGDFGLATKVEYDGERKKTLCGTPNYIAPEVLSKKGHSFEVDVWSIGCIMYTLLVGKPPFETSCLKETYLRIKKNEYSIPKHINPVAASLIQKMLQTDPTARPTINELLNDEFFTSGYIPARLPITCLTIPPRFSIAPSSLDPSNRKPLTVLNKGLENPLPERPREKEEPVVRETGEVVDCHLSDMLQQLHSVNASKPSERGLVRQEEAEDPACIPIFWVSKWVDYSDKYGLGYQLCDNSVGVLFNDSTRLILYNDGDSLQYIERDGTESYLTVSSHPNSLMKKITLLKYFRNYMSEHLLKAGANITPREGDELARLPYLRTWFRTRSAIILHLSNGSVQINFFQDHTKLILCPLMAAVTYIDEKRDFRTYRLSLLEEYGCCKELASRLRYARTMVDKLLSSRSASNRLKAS
ALOX12 inh – blocks human arachidonate 12S-lipoxygenase | purified 12hLO, xylenol orange hydroperoxide absorbance | Potency, µM (highest dose often 108 µM), for the others: at the highest dose activity change, negative = inhibition, usual class: inhibitors | 580,000 compounds, 1.1% hits | AID 1671190; also: % is scaled to controls: 0 for no effect and ±100 for the full control effect
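Purified human 12hLO (150 nM final) in 25 mM Hepes, 0.01% Triton X-100, pH 7.0 was preincubated 15 min at room temperature with compound. Then 40 uM arachidonic acid was added, 30 min. Hydroperoxide was read by Fe-XO absorbance ratio 573/405 nm.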
HP1b binding inh – inhibitors of HP1-beta chromodomain binding to methylated histone tails | AlphaScreen HP1-beta / biotin-H3K9me3 peptide binding | Potency, µM (titrated, usually from 114 µM), without a hit: at the top dose activity change, negative = inhibition, actives largely listed as inhibitors | 390,000 compounds, 0.56% hits | AID 540317; also: nearly all actives have a fitted effect of over 70% in size
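AlphaScreen: HP1-beta (50 nM) preformed 30 min with biotin-H3(1-18)K9me3 peptide (50 nM) in PBS pH 7.4, 0.01% Tween-20. Compound added for 30 min at RT, then streptavidin donor/nickel chelate acceptor beads (10 ug/mL) for 30 min.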
BAZ2B block – inhibitors of human BAZ2B bromodomain. AlphaScreen BAZ2B-H3K14Ac peptide displacement. 360,000 compounds, 4.4% hits. Q9UIF8. Potency, µM (highest dose often 114 µM), without a hit: at the top dose activity change, negative = inhibition, usual class: inhibitors; also: % is scaled to controls: 0 for no effect and ±100 for the full control effect; nearly all actives have a fitted effect of over 60% in size
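Inhibition is scored as reduced AlphaScreen emission. The BAZ2B/b-H3(5-23)K14Ac complex (50 nM each) in PBS pH 7.4, 0.01% Tween-20 meets compound (up to 110 uM) for 30 min at RT before bead addition.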
JMJD2A Tudor – JMJD2A Tudor domain (human) inhibition. Potency, µM (titrated, usually from 114 µM), without a hit: at the highest dose activity change, negative = inhibition, hits mostly inhibitors. O75164. AlphaScreen JMJD2A-Tudor / H3K4me3 peptide binding. 390,000 compounds, 4.4% hits; also: % is scaled to controls: 0 for no effect and ±100 for the full control effect; nearly all actives have a fitted effect of over 50% in size
G9a inh – inhibitors of human histone lysine methyltransferase G9a | G9a H3K9 monomethylation, AlphaScreen, 2 h | Potency, µM (highest dose often 102 µM), without a hit: at the top dose activity, negative = inhibition, hits mostly inhibitors | 350,000 compounds, 8.8% hits | Q96KQ7; also: % is scaled to controls: 0 for no effect and ±100 for the full control effect; nearly all actives have a fitted effect of over 75% in size
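G9a (20 nM) preincubated 15 min RT with compounds, then 500 nM biotinylated H3K9 peptide and 20 uM SAM added; 2 h RT reaction. Monomethyl-H3K9 product detected by AlphaScreen with anti-H3K9me1 antibody, streptavidin donor and anti-rabbit IgG acceptor beads.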
* = called active by the depositor; i = inactive; ? = inconclusive; . = no result given; [ ] = remark or other dose. Calls follow the shape of the dose curve; as a rule, active = well fitted curve in the direction sought with a large enough effect; inconclusive = small, poorly fitted or top-dose-only effect, or another doubt; inactive = no such curve, though single readings can be large; an effect the other way counts as inactive or inconclusive. Potency is read from the fitted curve at half-maximal effect.

SMILES	PLK1 PBD block	ALOX12 inh	HP1b binding inh	BAZ2B block	JMJD2A Tudor	G9a inh
CCN(CC)S(=O)(=O)c1ccc2c(c1)nc(CCC(=O)Nc1ccc(N3CCOCC3)cc1)n2C	-11%	6%	-6%	-30%	-31%	45µM*
CCNc1c(NC(=O)Nc2ccc(CC)cc2)c(=O)oc2ccccc12	.	45µM*	.	.	.	.
COc1cc(OC)c(OC)cc1/C=N/n1c(COc2ccccc2)n[nH]c1=S	27µM*	?	?	-32%	18µM*	?
C=CCN(C(=O)CCS(=O)(=O)c1cccc2nsnc12)c1ccccc1	?	?	3%	-4%	-23%	45µM*
C[C@@H]1CN([C@@H](C)CO)C(=O)CCCn2nncc2CO[C@@H]1CN(C)S(=O)(=O)c1ccc(C#N)cc1	-4%	-6%	.	.	.	.
CCN(CC(=O)NC(C)(C)C)C(=O)CSc1nc2ccccc2o1	.	5%	.	.	.	.
O=C(Oc1ccc(C(=S)N2CCOCC2)cc1Br)c1ccccc1F	24µM*	?	?	-33%	-30%	10µM*
CCCc1c(C)nc2ccccc2c1SCCC#N	21µM*	?	55%	33%	6%	6%[59 µM]
O=C(c1cccs1)N(Cc1ccccn1)Cc1ccco1	-9%	-8%	-4%	?	?	?
CC1NC(=O)NC1CCCCCC(=O)NCCc1ccccc1 (stereo not drawn)	-12%	-6%	?	0.89µM*	3.5µM*	?
O=C(COc1cccc2cccnc12)N/N=C/c1ccc(O)cc1	?	i	-14%	-17%	-20%	-5%
O=C1C(=O)N(c2ccc(O)cc2)C(c2ccccc2[N+](=O)[O-])/C1=C(\O)c1ccccc1 (stereo not drawn)	-12%	?	-29%	-20%	-20%	56µM*
Cc1ccc(S(=O)(=O)Nc2cccc(-c3ccc(N4CCCCCC4)nn3)c2)cc1C	-14%	-5%	-4%[57 µM]	?	-18%	16%
COc1cccc(/C=N/n2c(-c3ccco3)nc3ccccc3c2=O)c1	0%	-16%	23%	-5%	-15%	4%[59 µM]
CC(=O)c1ccc(N2CCN(C(=O)c3ccc4[nH]c(C)c(C)c4c3)CC2)cc1	-11%	0%	-14%	.	?	.
Cc1ccc(C2=NOC(=O)/C2=C\C=C\c2ccccc2)cc1	1.7µM*	1.1µM*	-30%	35µM*	50µM*	2.8µM*
S=c1nc[nH]c2c1ncn2-c1ccc(Cl)cc1	6µM*	?	?	.	50µM*	.
Cc1ccccc1NC(=O)NCCCN1CCN(c2ccccc2F)CC1	.	.	22%	3%	-1%	-2%[59 µM]
Cn1c(NCc2ccccc2O)nc2ccccc21	-1%	-16%	37%	1%	-8%	3%[59 µM]
CCCC(C(=O)NCC1CCCO1)N(Cc1ccco1)C(=O)CNS(=O)(=O)c1ccc(F)cc1 (stereo not drawn)	15µM*	0%	0%	-3%	-3%[11.4 µM]	-26%[12.7 µM]
COc1ccc(-n2nc3c(c2NC(=O)CCl)CSC3)cc1	-24%	-18%	11%[57 µM]	-18%	-23%	-9%[59 µM]
Cc1sc2ncnc(N3CCC(C(=O)Nc4ccc(Cl)cc4Cl)CC3)c2c1C	-6%	-11%	19%	-2%	-10%	56µM*
COC(=O)CSC1=C(C#N)C(c2ccccc2F)CC(=O)N1 (stereo not drawn)	-17%	?	28%	-2%	-6%	?
COc1ccc(CCNC(=O)c2c(O)nc3ccccn3c2=O)cc1	.	-23%	8%	0%	-16%	-2%[59 µM]
Cc1nn(C)c(C)c1-c1ccnc(NCC2COc3ccccc3O2)n1 (stereo not drawn)	.	74%	.	.	.	.
SMILES	PLK1 PBD block	ALOX12 inh	HP1b binding inh	BAZ2B block	JMJD2A Tudor	G9a inh
COc1cccc(C(=O)NNC(=O)C(=O)N2CCCCC2)c1	-2%	-8%	16%	-21%	-15%	50µM*
CCn1c(COc2ccc3c(c2)OCO3)nnc1SCC(=O)c1ccccc1	-6%	26%	13%	?	-18%	11µM*
COc1ccc(C2CC(=O)N3C(=C2C#N)SCC3(O)c2ccccc2)cc1 (stereo not drawn)	-2%	3%	3%	-27%	?	-35%[59 µM]
Cc1ccc(C(=O)Nc2cccc(C(F)(F)F)c2)cc1NC(=O)c1nccn1C	-7%	-11%	29%	?	-10%	?
CCn1c(C)nc2cc(C(=O)NNC(=S)Nc3ccccc3)ccc21	?	-1%	28%	0%	-10%	45µM*
COc1cccc(-c2ccc(-c3noc(-c4ccccc4Br)n3)c(OC)n2)c1	.	-8%	53%	4%	8%	1%[59 µM]
O=C(O)c1cc(Cl)ccc1-c1ccc(/C=C/c2cc(C(F)(F)F)[nH]c(=O)n2)o1	40%	?	-3%	-25%	-12%	?
Cc1noc(-c2ccc(OC(F)(F)F)cc2)c1C(=O)NCc1cccc(Cl)c1	.	59%	.	.	.	.
Nc1ncc(C(=O)N2CCC3(CC2)[C@H](O)C[C@@H]3O)c(C(F)(F)F)n1	.	11%	.	.	.	.
COc1cccc(CC(=O)Nc2ccc3ncnc(N4CCCC4)c3c2)c1	.	26%	.	.	.	.
COc1cc(-c2ccno2)ccc1S(=O)(=O)N1CCN(c2ccccc2F)CC1	.	25%	17%	-6%	-6%	12%[59 µM]
COc1cccc(C2=CC(=O)CC(C)(C)C2)c1	?	-20%	14%	12%	-19%	3%[2.33 µM]
CC(C)OCCCNC(=S)Nc1ccc(S(N)(=O)=O)cc1	6µM*	?	32µM*	-1%	89µM*	10µM*
O=C(CSc1ncnc2sc3c(c12)CCC3)Nc1ccc(Cl)cn1	.	14%	.	.	.	.
CCOc1cc(N2CCOCC2)c(OCC)cc1NC(=O)Cc1cccc(OC)c1	-2%	0%	-17%	?	?	50µM*
CN(CCO)S(=O)(=O)c1ccc2c(c1)C(=NNC(N)=O)c1cc(S(=O)(=O)N(C)CCO)ccc1-2	5%	1%	38%	0%	-12%	.
O=C(c1cccnc1)N1CCN(c2nnc3ccc(Cl)cn23)CC1	.	79%	.	.	.	.
CCOc1ccc(NC(=S)Nc2ccc3nsnc3c2)cc1	27µM*	?	?	-34%	-36%	?
CCN(C(=O)COC(=O)/C=C/c1ccc(C)o1)c1c(N)n(Cc2ccccc2)c(=O)[nH]c1=O	-13%	?	?	0%	79µM*	11µM*
O=C(CN1CCc2cc3c(cc2C1)OCCCO3)Nc1ccc(S(=O)(=O)N2CCCC2)cc1	-3%	45%	15%	-38%	-21%	8%
